# Laboratory results published in PubChem BioAssay (NCI).
# The panel holds about 83,000 compounds, 20% with a hit somewhere; the sample as a whole holds those more often.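 Percent growth is the endpoint: 0 to 100 indicates growth inhibition (40 means 60% inhibition), 0 means no net growth, and negative values indicate cell death.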 A number with no mark means an inactive call. Active and inactive are the calls of the source. Rule for the calls: active = growth percent below 10; inactive = the rest.
# Experiments:
# Assay in all cases: NCI-60 one-dose screen, 48 h (100 = growth as untreated, 0 = no growth, -100 = all killed)
# Conditions in all cases: 10 µM unless noted
# NCI-H23 lung = test system: NCI-H23 lung
# NCI-H226 lung = test system: NCI-H226 lung
# NCI-H322M lung = test system: NCI-H322M lung
# HOP-62 NSCLC = test system: HOP-62 NSCLC
# NCI-H460 lung = test system: NCI-H460 lung
# HOP-92 NSCLC = test system: HOP-92 NSCLC
# NCI-H522 lung = test system: NCI-H522 lung
# A549/ATCC NSCLC = test system: A549/ATCC NSCLC
# 786-0 renal = test system: 786-0 renal
# COLO 205 colon = test system: COLO 205 colon
# DU-145 prostate = test system: DU-145 prostate
# K-562 leukemia = test system: K-562 leukemia
# MALME-3M melanoma = test system: MALME-3M melanoma
# MDA-MB-231 breast = test system: MDA-MB-231 breast
# RXF 393 renal = test system: RXF 393 renal
# SF-268 CNS = test system: SF-268 CNS
# SF-295 CNS = test system: SF-295 CNS
# SF-539 CNS = test system: SF-539 CNS
# UACC-257 melanoma = test system: UACC-257 melanoma
# M14 melanoma = test system: M14 melanoma
SMILES,growth (NCI-H23 lung),growth (NCI-H226 lung),growth (NCI-H322M lung),growth (HOP-62 NSCLC),growth (NCI-H460 lung),growth (HOP-92 NSCLC),growth (NCI-H522 lung),growth (A549/ATCC NSCLC),growth (786-0 renal),growth (COLO 205 colon),growth (DU-145 prostate),growth (K-562 leukemia),growth (MALME-3M melanoma),growth (MDA-MB-231 breast),growth (RXF 393 renal),growth (SF-268 CNS),growth (SF-295 CNS),growth (SF-539 CNS),growth (UACC-257 melanoma),growth (M14 melanoma)
CN(C)CCOc1nc2c3ccncc3cc(-c3cccc(Cl)c3)c2c2cnccc12,29.7%,35%,44.1%,43.5%,10.5%,56.2%,31.9%,16.4%,33.4%,13.8%,30.7%,-34.7% (active),40.1%,24%,1.01% (active),35.1%,31.6%,32%,47.3%,26%
CC(C)[C@H](CN)NC[C@H](C)NS(=O)(=O)c1ccc(C(C)(C)C)cc1,97%,74.2%,101%,94.6%,100%,71.9%,96.2%,98.7%,90.3%,105%,105%,85.7%,97.8%,117%,89.9%,93.5%,104%,96.9%,96.4%,97.3%
CCC(C)C1NC(=O)c2nc(oc2-c2ccccc2)-c2csc(n2)-c2csc(n2)-c2nc(oc2C)-c2coc(n2)CNC(=O)C(C(C)CC)NC1=O (stereo not given),-68.2% (active),-55.8% (active),-98.9% (active),-57% (active),-81.4% (active),-83.3% (active),-74.7% (active),-76.6% (active),-73.1% (active),-77.3% (active),-90.6% (active),-66.3% (active),-84.9% (active),-74.4% (active),-72.5% (active),-66.9% (active),-78.9% (active),-80.5% (active),-66.2% (active),-85.2% (active)
CN1CCN(Cc2ccc(NC(=O)c3cnc(F)c(C#Cc4cnc(N)c5ncccc45)c3)cc2C(F)(F)F)CC1,28.3%,-14.2% (active),33.7%,16.6%,13.1%,-8.06% (active),30%,23.3%,29.5%,-7.96% (active),30.5%,1.55% (active),-43.1% (active),-25.7% (active),-0.985% (active),28.6%,48.2%,9.63% (active),13.5%,-56.4% (active)
Nc1nc(N)c2c(n1)NC(c1sc(Cl)nc1Cl)CC(c1ccc3c(c1)OCO3)=N2 (stereo not given),39.9%,82.7%,72.6%,34.5%,13.2%,56%,-28.3% (active),36.4%,38.1%,7.12% (active),35.3%,16.9%,28.8%,48.8%,-1.6% (active),38.8%,18.5%,-14.9% (active),39.2%,18.1%
O=C(C(=O)c1cccnc1)c1cccnc1,98.8%,115%,117%,98.4%,111%,103%,-0.192% (active),111%,101%,174%,121%,110%,118%,99.7%,136%,95.8%,116%,99.3%,95%,96.3%
CCSc1ccc([C@@H]2[C@@H](O)C(=O)N2c2cc(OC)c(OC)c(OC)c2)cc1,34%,50.7%,39.4%,22.6%,5.97% (active),101%,6.56% (active),20.8%,14%,-48.8% (active),12.5%,7.65% (active),71%,23.6%,35.9%,31.4%,18.1%,1.7% (active),66.5%,10.4%
COc1cccc(CC(C)=C(c2ccc(OCCCN(C)C)cc2)c2ccc(OCCCN(C)C)cc2)c1,-66.9% (active),-18.9% (active),-95% (active),-81% (active),-90.2% (active),-53% (active),-77.3% (active),-81.5% (active),-85.6% (active),-74.1% (active),-94.4% (active),-67.5% (active),-87% (active),-82.2% (active),-89.5% (active),-81.8% (active),-68.2% (active),-91.6% (active),-82.3% (active),-80% (active)
